High-throughput results (PubChem)
Shown are actives, neighbours in structure and some others; about 2.2% of the full set was active somewhere.
TMEM16A inh: TMEM16A chloride channel inhibitors, primary screen, cell-based, HTS. Anoctamin-1 (Mus musculus), Q8BHY3. HEK293 TMEM16A/YFP iodide influx fluorescence, ionomycin. normalized B-score (activity score, 25-100; higher = stronger inhibition) at 10 µM. actives 1.2% (n = 310,000). AID 588511, 2011;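 active means ratio plate-corrected score three or more library SD toward inhibition, starting fluorescence score within five deviations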;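 further: score derived from kinetic fluorescence span divided by baseline fluorescence per well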
NOD2-RIPK2 inh: NOD2-RIPK2 binding disruptors in cells, primary screen, fluorescence, CHO cells, BLA complementation; Receptor-interacting serine/threonine-protein kinase 2 (Homo sapiens), O43353; CCF4 ratio; inhibition, % at 4.98 µM; actives 0.38% (n = 360,000); AID 624267, 2012; in the data active means inhibition above about 21%;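 further: 0% = vehicle only and 100% = reference blocker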
TLR4-MyD88 BLA: inhibitors of TLR4-MyD88 association in cells, primary screen, cell-based, HeLa CL3-4, BLA complementation, FRET ratio. HeLa CL3-4 TLR4/MyD88 BLA complementation. actives 0.18% (n = 200,000). Toll-like receptor 4 (Homo sapiens) + Myeloid differentiation primary response protein …. AID 861, 2007. inhibition, % at 8.4 µM; in the data active means inhibition above about 25%;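 further: 0% = vehicle and 100% = reference inhibitor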
TMEM16A act: TMEM16A chloride channel activators or potentiators, primary screen, cell-based, HTS. AID 623877, 2012. actives 0.3% (n = 340,000). HEK293 TMEM16A/YFP-H148Q/I152L, iodide quench fluorescence; stronger effect = lower value. B-score at 10 µM;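 active means fluorescence-ratio B-score plate-corrected deviation score at least 3 library SD below zero, with starting fluorescence score within 5 deviations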;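 further: channel opened by trigger with iodide after compound preincubation; score built on the fluorescence ratio of max minus min over baseline; more negative score means more quench and so TMEM16A activation or potentiation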
TLR9-MyD88 block: inhibitors of TLR9-MyD88 association in cells, primary screen, cell-based, CHO, BLA complementation, fluorescence; actives 0.21% (n = 340,000); AID 504734, 2011; Toll-like receptor 9 (Homo sapiens) + Myeloid differentiation primary response protein …; CCF4 FRET ratio; inhibition, % at 4.98 µM;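 active means inhibition above the mean over all tested compounds plus 3 SD, cut at about 21% in these data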;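 further: 0% = DMSO only wells and 100% = clavulanate BLA inhibitor control wells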
GRK2 aptamer HTS: compounds blocking aptamer binding on GRK2 – biochemical, human GRK2, bead flow cytometry, HTS, primary screen. actives 0.59% (n = 330,000). inhibition of aptamer binding, % at 10 µM. AID 488847, 2010. Beta-adrenergic receptor kinase 1 (Homo sapiens), P25098. FAM-aptamer displacement from GRK2;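 active means inhibition of aptamer binding above 40%, roughly 3 SD of noise, on plates passing a quality check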;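 further: median bead fluorescence of bound FAM aptamer so fluorescent compounds give negative values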
Numbers without * were called inactive; i = inactive; x = no result given; ! = a repeat was not active.

SMILES	TMEM16A inh	NOD2-RIPK2 inh	TLR4-MyD88 BLA	TMEM16A act	TLR9-MyD88 block	GRK2 aptamer HTS
COc1ccc(NC(=O)CN(C)C(=O)c2cc3c(s2)CCCCC3)cc1	i	1	x	i	2	0
COc1ccc(-c2oc(NC(=O)CCl)c(C#N)c2-c2ccc(OC)cc2)cc1	100*	4	16	i	0	3
O=C(NC1=NC2CCCCC2N1)c1ccccc1 (stereo unspecified)	i	-3	10	-6.6*	-2	0
CC(C)C[C@@H]1CN(CCCC[C@H]2CNC(=O)C(=O)N2CCC2CCCCC2)C(=O)C(=O)N1Cc1ccccc1	x	4	x	x	x	x
Cn1c(=O)c2c(n(C)c1=O)n(C)c(=O)n2C	x	-9	x	x	x	x
CCC(CC)c1nnc(NC(=O)c2cccc(S(=O)(=O)N3CCc4ccccc43)c2)s1	i	0	7	i	0	0
COc1ccc(NC(=O)/C(Cl)=C(/Cl)S(=O)Cc2ccccc2Cl)cn1 (stereo unspecified)	x	x	17	-4.6*	x	x
CCCCCCCCCC(=O)N1CCN(c2cc3c(cc2F)c(=O)c(C(=O)O)cn3CC)CC1	i	1	x	-8.6*	-6	0
C[C@H](CO)N1C[C@H](C)[C@@H](CN(C)C(=O)NC2CCCCC2)Oc2ccc(NC(=O)Nc3ccccc3)cc2C1=O	x	-5	x	i	-3	3
CCc1ccc(S(=O)(=O)/N=C2\C=C(NS(=O)(=O)c3ccccc3)C(=O)c3ccccc32)cc1	x	-1	x	i	6	x
CCc1ccc([C@@H]2CC=C(C(=O)O)[C@H](c3ccc(Cl)cc3)N2S(=O)(=O)c2ccc(C)cc2)cc1	100*	0	x	i	9	2
Cc1ccccc1NC(=O)c1ccccc1O	25*	13	-16	i	1	2
CCN(CC)S(=O)(=O)c1ccc(-n2c(=O)c(C(C)C)c(C)n2C)cc1	i	-13	-14	i	6	0
CCCCCCCCCCCCCCCCn1cc[n+](C)c1	25*!	-3	2	i	2	0
COc1cccc(OCCSc2nc(N)cc(N)n2)c1	25*	-3	-4	i	7	2
CC1CC(CCC(=O)NC(=S)Nc2ccc(S(N)(=O)=O)cc2)C(=O)O1 (stereo unspecified)	i	-6	-8	-4.7*	20	2
O=[N+]([O-])c1ccc(CSc2nnc(SCc3ccc(Cl)cc3)s2)cc1	i	-5	-17	i	-7	1
O=C(O)c1ccc(Cl)cc1NC(=O)C1CCN(S(=O)(=O)c2cccs2)CC1	x	1	x	x	-2	x
COCCCNC(=O)c1cccc(C(=O)NCCCOC)c1	i	-1	-1	i	2	2
CCCN(CC(=O)Nc1ccccc1C)C(=O)COc1c(Cl)cccc1Cl	i	-9	x	i	-1	2
C/C(CC(=O)NC1CCCC1)=N\NC(=O)Cc1csc(N)n1	i	8	0	i	-9	x
COc1ccc2sc(N(CCN(C)C)C(=O)c3cc(Cl)sc3Cl)nc2c1	i	-1	1	-5.9*	-7	0
Cc1ccc(NC(=O)Nc2ccc(Cl)cn2)cc1	x	-3	-1	-5.9*	-1	x
CSc1ccc(CN(C)C(=O)c2ccc(S(=O)(=O)Nc3c(C)n(C)n(-c4ccccc4)c3=O)cc2)cc1	x	8	x	i	6	x
COc1ccc(N(C(=O)Nc2ccc(Cl)cc2)C2=NCCC2)cc1	25*	0	2	i	1	0
SMILES	TMEM16A inh	NOD2-RIPK2 inh	TLR4-MyD88 BLA	TMEM16A act	TLR9-MyD88 block	GRK2 aptamer HTS
O=C(/C=C/c1ccco1)N1CCN(S(=O)(=O)c2cccc([N+](=O)[O-])c2)CC1	x	8	x	i	5	79*
CN(N)c1ccc2c(C(F)(F)F)cc(C(F)(F)F)nc2n1	i	8	4	i	7	0
Cc1cc(O)c2c(c1O)C(=O)[C@]13C(=C2O)C(=O)[C@@H]2[C@@H](O)[C@H]1[C@@H]1[C@H](O)[C@H]3C(=O)C3=C(O)c4c(O)cc(C)c(O)c4C(=O)[C@]312	x	-9	x	i	-4	72*
C=CCn1c(COc2cccc3cccnc23)nnc1SCC(=O)O	i	1	2	-10*	-1	10
Cc1ccc(C)c(S(=O)(=O)/N=C2\C=C(NS(=O)(=O)c3ccccc3)C(=O)c3ccccc32)c1	100*	0	x	i	-9	0
N/C(=N\OS(=O)(=O)c1ccc2ccccc2c1)c1ccccn1	x	-9	1	-26*	-5	x
CC(C)CCCCCCNC(=S)Nc1ccc(S(=O)(=O)N2CCOCC2)cc1	100*	-8	5	i	6	1
C#CCOCCOCCOCCNc1nc(N2CCN(C(=O)CCCCCCCCCCNC(=O)[C@H](CCCCN)n3cc(C)nn3)CC2)nc(N2CCN(C(=O)CCCCCCCCCCNC(=O)[C@@H]([C@H](C)CC)n3cc(CCCCCN)nn3)CC2)n1	25*	50*	x	-18*	23*	0
Cc1cc(=O)n2nc(N3CCCC(C(=O)N4CCOCC4)C3)sc2n1 (stereo unspecified)	i	-4	1	-5.5*	2	5
O=C(c1cccc(S(=O)(=O)N2CCc3ccccc3C2)c1)N1CCN(c2ccccc2)CC1	i	0	-3	i	10	0
N/C(CSc1ccc(Cl)cc1)=N\NC(=O)c1ccncc1	i	0	0	i	-9	10
Cc1cccc2c(C(=O)Nn3cnnc3)cc(-c3ccccc3Cl)nc12	i	-12	0	i	1	0
CNc1ccc(C(=O)OCC(=O)Nc2ccnn2C(C)C)cc1[N+](=O)[O-]	x	-5	x	i	-3	1
O=S(=O)(c1cccc2cnccc12)N1CCNCC1	i	8	x	-12*	-2	4
Cc1ccccc1N=CC=C1OC(C)(C)C(C)(C)O1	i	3	1	i	-5	54*
